Measured values as given in the supplement of paper PMC12819154, “High-throughput peptide-centric local stability assay extends protein–ligand identification to membrane proteins, tissues and bacteria” (Nature Structural & Molecular Biology, 2025).

compound: CN[C@@H]1C[C@H]2O[C@@](C)([C@@H]1OC)n1c3ccccc3c3c4c(c5c6ccccc6n2c5c31)C(=O)NC4 [staurosporine]; assay: log2 fold change of tryptic peptide abundance, ligand vs vehicle (limited proteolysis) (log2 ratio); higher = more trypsin-susceptible (destabilized); details: ligand concentration: 20 uM; sample: K562 cleared lysate; digestion: 4 min, 22 C (HT-PELSA RT4min, Orbitrap Astral)

Sequence of UniProt P53671 (P53671 whole entry, looked up): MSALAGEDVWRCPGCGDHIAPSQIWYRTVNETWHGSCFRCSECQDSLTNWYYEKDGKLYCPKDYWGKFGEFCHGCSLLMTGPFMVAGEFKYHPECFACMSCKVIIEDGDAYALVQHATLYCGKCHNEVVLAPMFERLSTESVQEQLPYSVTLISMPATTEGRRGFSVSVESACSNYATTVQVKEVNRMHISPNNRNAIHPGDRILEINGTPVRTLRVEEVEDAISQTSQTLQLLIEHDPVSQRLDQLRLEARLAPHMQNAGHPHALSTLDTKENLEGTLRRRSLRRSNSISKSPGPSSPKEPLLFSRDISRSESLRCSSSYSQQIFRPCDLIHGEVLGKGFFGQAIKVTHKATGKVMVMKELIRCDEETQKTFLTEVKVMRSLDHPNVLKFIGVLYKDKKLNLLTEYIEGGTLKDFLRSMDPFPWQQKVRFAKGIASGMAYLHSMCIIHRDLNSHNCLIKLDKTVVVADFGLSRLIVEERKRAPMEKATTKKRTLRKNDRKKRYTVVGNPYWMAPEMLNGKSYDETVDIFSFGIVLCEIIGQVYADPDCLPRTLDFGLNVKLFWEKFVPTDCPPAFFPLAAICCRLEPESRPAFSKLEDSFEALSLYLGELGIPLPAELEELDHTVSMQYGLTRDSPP
Sequence of UniProt Q9P2K8 (Q9P2K8 whole entry): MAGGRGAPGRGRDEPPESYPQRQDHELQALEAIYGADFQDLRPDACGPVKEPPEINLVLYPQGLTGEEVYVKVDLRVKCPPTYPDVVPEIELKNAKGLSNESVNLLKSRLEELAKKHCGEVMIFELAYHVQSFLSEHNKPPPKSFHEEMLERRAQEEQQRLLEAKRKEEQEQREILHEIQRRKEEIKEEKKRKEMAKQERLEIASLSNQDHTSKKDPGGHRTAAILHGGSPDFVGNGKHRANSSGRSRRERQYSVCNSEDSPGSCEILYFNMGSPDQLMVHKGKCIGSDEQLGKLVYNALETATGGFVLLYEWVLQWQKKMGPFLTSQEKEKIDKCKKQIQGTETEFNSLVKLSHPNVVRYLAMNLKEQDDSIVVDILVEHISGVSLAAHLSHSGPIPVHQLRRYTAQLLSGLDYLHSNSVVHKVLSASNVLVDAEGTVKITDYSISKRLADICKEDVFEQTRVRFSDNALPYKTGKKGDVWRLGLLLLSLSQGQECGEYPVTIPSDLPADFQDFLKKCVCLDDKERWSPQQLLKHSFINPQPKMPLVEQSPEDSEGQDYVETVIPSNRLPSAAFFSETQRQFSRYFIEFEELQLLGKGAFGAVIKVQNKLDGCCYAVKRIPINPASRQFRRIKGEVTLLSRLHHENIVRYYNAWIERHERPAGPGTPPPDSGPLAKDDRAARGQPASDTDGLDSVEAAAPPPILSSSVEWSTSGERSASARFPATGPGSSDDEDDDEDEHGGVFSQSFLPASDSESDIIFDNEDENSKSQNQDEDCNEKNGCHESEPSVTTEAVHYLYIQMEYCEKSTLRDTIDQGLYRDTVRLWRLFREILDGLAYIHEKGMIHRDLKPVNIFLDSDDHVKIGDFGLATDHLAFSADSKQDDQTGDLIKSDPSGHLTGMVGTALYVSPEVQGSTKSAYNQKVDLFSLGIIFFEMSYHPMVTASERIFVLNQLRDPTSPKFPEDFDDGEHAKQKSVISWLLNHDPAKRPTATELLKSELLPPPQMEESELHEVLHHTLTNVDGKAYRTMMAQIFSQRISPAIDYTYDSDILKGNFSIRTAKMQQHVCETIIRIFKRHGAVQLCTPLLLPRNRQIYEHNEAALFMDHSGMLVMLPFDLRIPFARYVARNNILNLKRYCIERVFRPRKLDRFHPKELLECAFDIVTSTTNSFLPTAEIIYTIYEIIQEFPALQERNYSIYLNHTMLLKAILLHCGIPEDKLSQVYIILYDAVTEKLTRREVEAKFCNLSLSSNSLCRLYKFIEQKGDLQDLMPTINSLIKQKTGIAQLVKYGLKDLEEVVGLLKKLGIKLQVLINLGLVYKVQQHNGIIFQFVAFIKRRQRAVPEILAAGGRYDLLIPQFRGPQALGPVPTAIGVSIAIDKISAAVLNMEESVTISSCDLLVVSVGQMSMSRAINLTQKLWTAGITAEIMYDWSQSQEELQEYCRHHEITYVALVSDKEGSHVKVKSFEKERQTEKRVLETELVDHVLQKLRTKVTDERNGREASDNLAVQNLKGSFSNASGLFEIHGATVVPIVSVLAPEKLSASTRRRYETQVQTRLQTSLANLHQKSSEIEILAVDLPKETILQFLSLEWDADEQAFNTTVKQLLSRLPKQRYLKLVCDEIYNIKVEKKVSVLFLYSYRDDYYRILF
Sequence of UniProt Q96EV8 (Q96EV8 whole entry): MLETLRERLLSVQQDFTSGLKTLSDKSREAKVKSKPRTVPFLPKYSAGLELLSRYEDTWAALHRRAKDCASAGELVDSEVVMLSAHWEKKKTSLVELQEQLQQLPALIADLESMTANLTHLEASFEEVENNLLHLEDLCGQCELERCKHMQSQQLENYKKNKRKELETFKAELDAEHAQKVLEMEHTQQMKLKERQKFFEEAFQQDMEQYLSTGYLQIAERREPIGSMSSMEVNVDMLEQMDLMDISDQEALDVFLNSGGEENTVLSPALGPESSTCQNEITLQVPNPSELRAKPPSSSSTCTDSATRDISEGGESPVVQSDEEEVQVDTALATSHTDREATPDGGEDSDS
Sequence of UniProt Q16629 (Q16629 whole entry): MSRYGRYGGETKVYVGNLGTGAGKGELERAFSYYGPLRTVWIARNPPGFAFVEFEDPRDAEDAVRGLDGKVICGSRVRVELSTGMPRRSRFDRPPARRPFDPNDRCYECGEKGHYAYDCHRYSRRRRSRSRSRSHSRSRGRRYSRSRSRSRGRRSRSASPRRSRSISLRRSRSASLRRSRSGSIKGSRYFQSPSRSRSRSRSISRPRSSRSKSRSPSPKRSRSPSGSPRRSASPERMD
Sequence of UniProt P16591 (P16591 whole entry, looked up): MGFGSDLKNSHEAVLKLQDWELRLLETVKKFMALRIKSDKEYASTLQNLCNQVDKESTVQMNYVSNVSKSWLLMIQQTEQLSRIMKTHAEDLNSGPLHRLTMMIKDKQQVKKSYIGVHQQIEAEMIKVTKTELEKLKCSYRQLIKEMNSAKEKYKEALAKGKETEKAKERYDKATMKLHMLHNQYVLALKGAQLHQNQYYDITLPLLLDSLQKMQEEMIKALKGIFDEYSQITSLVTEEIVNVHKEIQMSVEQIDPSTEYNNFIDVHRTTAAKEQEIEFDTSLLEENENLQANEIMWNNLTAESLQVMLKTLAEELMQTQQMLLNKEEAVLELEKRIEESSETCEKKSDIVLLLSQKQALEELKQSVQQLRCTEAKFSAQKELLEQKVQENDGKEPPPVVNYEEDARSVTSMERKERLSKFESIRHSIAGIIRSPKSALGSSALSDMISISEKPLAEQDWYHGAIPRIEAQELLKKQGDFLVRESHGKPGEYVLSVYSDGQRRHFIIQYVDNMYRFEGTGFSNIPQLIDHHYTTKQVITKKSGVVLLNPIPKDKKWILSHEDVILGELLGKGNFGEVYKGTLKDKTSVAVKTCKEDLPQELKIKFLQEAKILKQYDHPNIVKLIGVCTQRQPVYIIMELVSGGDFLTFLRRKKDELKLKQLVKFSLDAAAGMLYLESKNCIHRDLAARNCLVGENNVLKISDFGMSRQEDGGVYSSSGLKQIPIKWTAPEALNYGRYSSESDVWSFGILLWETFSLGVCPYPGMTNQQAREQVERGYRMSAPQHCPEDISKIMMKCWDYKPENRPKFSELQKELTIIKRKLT
Sequence of UniProt Q6ICG6 (Q6ICG6 whole entry): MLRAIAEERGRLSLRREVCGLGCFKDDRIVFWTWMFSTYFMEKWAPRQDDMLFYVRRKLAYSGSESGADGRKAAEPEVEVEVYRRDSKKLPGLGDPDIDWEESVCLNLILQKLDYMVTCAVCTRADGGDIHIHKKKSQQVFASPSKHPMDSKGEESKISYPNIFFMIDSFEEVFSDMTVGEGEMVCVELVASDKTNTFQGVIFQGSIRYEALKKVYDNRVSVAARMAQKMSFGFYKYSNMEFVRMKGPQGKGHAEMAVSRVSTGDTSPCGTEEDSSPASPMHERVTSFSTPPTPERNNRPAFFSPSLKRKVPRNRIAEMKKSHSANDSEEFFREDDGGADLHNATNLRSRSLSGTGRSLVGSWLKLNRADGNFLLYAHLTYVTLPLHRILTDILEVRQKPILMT
Sequence of UniProt Q15418 (Q15418 whole entry): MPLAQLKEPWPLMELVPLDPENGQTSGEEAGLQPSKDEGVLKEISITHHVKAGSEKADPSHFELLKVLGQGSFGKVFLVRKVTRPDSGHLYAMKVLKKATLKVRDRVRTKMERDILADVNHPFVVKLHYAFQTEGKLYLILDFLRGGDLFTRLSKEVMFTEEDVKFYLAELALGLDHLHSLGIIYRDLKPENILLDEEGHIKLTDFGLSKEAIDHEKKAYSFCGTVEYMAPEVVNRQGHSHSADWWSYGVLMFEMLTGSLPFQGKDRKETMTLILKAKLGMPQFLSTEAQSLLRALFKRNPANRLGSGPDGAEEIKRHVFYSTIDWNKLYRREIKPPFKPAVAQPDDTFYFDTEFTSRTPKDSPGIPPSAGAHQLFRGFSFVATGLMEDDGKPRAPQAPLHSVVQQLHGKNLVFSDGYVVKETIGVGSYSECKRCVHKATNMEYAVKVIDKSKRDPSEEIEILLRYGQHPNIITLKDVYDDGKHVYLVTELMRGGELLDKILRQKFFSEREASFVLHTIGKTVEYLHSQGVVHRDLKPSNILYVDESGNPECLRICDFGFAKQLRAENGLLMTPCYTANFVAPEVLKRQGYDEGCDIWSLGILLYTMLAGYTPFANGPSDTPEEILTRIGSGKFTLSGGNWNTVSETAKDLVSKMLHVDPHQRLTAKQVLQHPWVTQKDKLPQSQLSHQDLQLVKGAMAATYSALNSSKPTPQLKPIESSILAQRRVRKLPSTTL
Sequence of UniProt P69891 (P69891 whole entry): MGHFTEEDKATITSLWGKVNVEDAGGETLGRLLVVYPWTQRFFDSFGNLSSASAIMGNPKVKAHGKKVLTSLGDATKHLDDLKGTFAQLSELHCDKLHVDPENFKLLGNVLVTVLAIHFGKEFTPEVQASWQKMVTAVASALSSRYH

Target | log2 fold change
MAP3K4 (peptide sequence: DFLSHCLESDPK, peptide start residue: 1576) (UniProt Q9Y6R4) | -1.49
UniProt Q16629 (peptide sequence: YFQSPSR, peptide start residue: 189) | 1.29
AK2 (peptide sequence: NLETPLCK, peptide start residue: 86) (UniProt P54819) | 0.399
MAPK11 (peptide sequence: ILDFGLAR, peptide start residue: 166) (UniProt Q15759) | -1.18
UniProt Q9BUB5 (peptide sequence: GLPTPQVLQR, peptide start residue: 382) | 0.803
EIF2AK4 (peptide sequence: DLKPVNIFLDSDDHVK, peptide start residue: 848) (UniProt Q9P2K8) | -1.33
CAD (peptide sequence: FLSSAAAVSKEHPVVISK, peptide start residue: 1110) (UniProt P27708) | -0.418
CHD4 (peptide sequence: SDSEGSDYTPGK, peptide start residue: 103) (UniProt Q14839) | 1.11
GEMIN5 (peptide sequence: MLSTFKELFSEK, peptide start residue: 1352) (UniProt Q8TEQ6) | -1
BRAF (peptide sequence: GYLSPDLSK, peptide start residue: 525) (UniProt P15056) | 0.499
CAMKK2 (peptide sequence: FYFQDLIK, peptide start residue: 291) (UniProt Q96RR4) | -2.2
LIMK2 (peptide sequence: TLDFGLNVK, peptide start residue: 553) (UniProt P53671) | -1.38
INTS12 (peptide sequence: SVSCDNVSK, peptide start residue: 376) (UniProt Q96CB8) | 1.68
TAGLN2 (peptide sequence: TLMNLGGLAVAR, peptide start residue: 128) (UniProt P37802) | 0.271
DDX41 (peptide sequence: TDEVPAGGSR, peptide start residue: 13) (UniProt Q9UJV9) | 0.553
HBG1 (peptide sequence: VLTSLGDAIK, peptide start residue: 68) (UniProt P69891) | 0.204
AKT1 (peptide sequence: HRVTMNEFEYLK, peptide start residue: 143) (UniProt P31749) | -0.676
UniProt Q13043 (peptide sequence: ATATQLLQHPFVR, peptide start residue: 270) | -3.53
DTNBP1 (peptide sequence: YEDTWAALHRR, peptide start residue: 55) (UniProt Q96EV8) | -0.512
PRKAR1B (peptide sequence: NVLFAHLDDNER, peptide start residue: 135) (UniProt P31321) | 1.02
VRK1 (peptide sequence: DILLQGLK, peptide start residue: 322) (UniProt Q99986) | -0.866
SRPK1 (peptide sequence: HFTEDIQTR, peptide start residue: 507) (UniProt Q96SB4) | -1.75
PNPO (peptide sequence: SSQIGAVVSHQSSVIPDR, peptide start residue: 164) (UniProt Q9NVS9) | 1.66
MAP4K2 (peptide sequence: ALLTQLLDK, peptide start residue: 280) (UniProt Q12851) | -0.962
UniProt Q2VIR3 (peptide sequence: FKNELER, peptide start residue: 69) | 0.555
PKN3 (peptide sequence: TTNWQALLAR, peptide start residue: 820) (UniProt Q6P5Z2) | -2.37
UniProt Q6ICG6 (peptide sequence: KAAEPEVEVEVYRR, peptide start residue: 72) | -1.02
UniProt Q15418 (peptide sequence: DILADVNHPFVVK, peptide start residue: 114) | -1.43
FER (peptide sequence: NCLVGENNVLK, peptide start residue: 689) (UniProt P16591) | -0.84
